In PubChem BioAssay:
Activity calls are given as the source filed them. How the calls were made is not given here.

These compounds were tested on Aerobactin synthetase IucA (Klebsiella pneumoniae, hypervirulent) (assay: IucA enzyme inhibition, biochemical, LOPAC library, absorbance readout (AID 1346212;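 further: 100% = no compound wells and 0% = no enzyme wells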)). Settings: IucA enzyme assay, absorbance (OD) readout; hits give low values;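 tested at 8 µM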.
With `O=C(O)C1=CCCN(CCON=C(c2ccccc2)c2ccccc2)C1` the remaining activity was 104% (inactive).
In the case of `CCCCCCCC/C=C\CCCCCCCC(=O)O`, the remaining activity is reported as 119% (inactive).
`NC1CCN(c2cccc(Cl)n2)CC1` was tested, and the remaining activity was 104% (inactive).
With `C[C@]12CCC(=O)C=C1CC[C@@H]1[C@@H]2[C@@H](O)C[C@@]2(C)[C@H]1CC[C@]2(O)C(=O)COC(=O)CCC(=O)O` the remaining activity was 92.9% (inactive).
With `CC1=C(C(=O)O)N2C(=O)[C@@H](NC(=O)[C@H](N)c3ccccc3)[C@H]2SC1` the remaining activity was 118% (inactive).
`Nc1nc2ccc(Cl)cc2c2nc(-c3ccco3)nn12` was tested, and the remaining activity was 104% (inactive).
For `O=c1onc2n1-c1cc(Br)ccc1OC2`, the remaining activity was 105% (inactive).
With `N#CC(=C(/N)Sc1ccccc1N)/C(C#N)=C(\N)Sc1ccccc1N` the remaining activity was 104% (inactive).
With `COc1ccccc1N1CCN(CCCNc2cc(=O)n(C)c(=O)n2C)CC1` the remaining activity was 97% (inactive).
For `C[N+](C)(C)CCCCCNCC12CC3CC(CC(C3)C1)C2`, the remaining activity was 120% (inactive).
For `N[C@H]1CONC1=O`, the remaining activity was 113% (inactive).
`COc1ccccc1N1CCN(CC(O)COc2cccc3ccccc23)CC1` (stereo not given) was tested, and the remaining activity was 96.1% (inactive).
For `C[C@H]1O[C@@H](n2cc(F)c(=O)[nH]c2=O)[C@H](O)[C@@H]1O`, the remaining activity was 98.9% (inactive).
In the case of `O=C(O)CCC(C(=O)O)N1C(=O)c2ccccc2C1=O` (stereo not given), the remaining activity is reported as 121% (inactive).
With `C=C1C(=O)O[C@@H]2[C@H]3O[C@]3(C)CC/C=C(\C)CC[C@@H]12` the remaining activity was 119% (inactive).
For `NC(Cc1cccc(-c2ccccc2CP(=O)(O)O)c1)C(=O)O` (stereo not given), the remaining activity was 103% (inactive).
For `c1cnc(N2CCN(Cc3ccc4c(c3)OCO4)CC2)nc1`, the remaining activity was 102% (inactive).
In the case of `CC1=C(/C=C/C(C)=C/C=C/C(C)=C/C=C/C=C(C)/C=C/C=C(C)/C=C/C2=C(C)C(=O)[C@@H](O)CC2(C)C)C(C)(C)C[C@H](O)C1=O`, the remaining activity is reported as 107% (inactive).
In the case of `C#C[C@]1(O)CC[C@H]2[C@@H]3CCC4=Cc5oncc5C[C@]4(C)[C@H]3CC[C@@]21C`, the remaining activity is reported as 101% (inactive).
For `CCC(C)N(C)C(=O)c1cc2ccccc2c(-c2ccccc2Cl)n1` (stereo not given), the remaining activity was 116% (inactive).
For `N#Cc1cc([N+](=O)[O-])c2sc(C(N)=O)[n+]([O-])c2c1`, the remaining activity was 106% (inactive).
In the case of `O=C(O)/C=C/c1cnc[nH]1`, the remaining activity is reported as 101% (inactive).
With `CCN(CC)C(=O)c1ccc(O)c(OC)c1` the remaining activity was 122% (inactive).
In the case of `C[N+](C)(CCCCCC[N+](C)(C)CCCN1C(=O)c2cccc3cccc(c23)C1=O)CCCN1C(=O)c2cccc3cccc(c23)C1=O`, the remaining activity is reported as 100% (inactive).
In the case of `CN(C)CC/C=C1/c2ccccc2Sc2ccc(Cl)cc21`, the remaining activity is reported as 115% (inactive).
`O=C(OCCN1CCCCC1)c1c[nH]c2ccccc12` was tested, and the remaining activity was 102% (inactive).
In the case of `O=c1[nH]c(=O)c2nc3ccccc3nc2[nH]1`, the remaining activity is reported as 114% (inactive).
In the case of `CCN(CC)CCCCCCCCOC(=O)c1cc(OC)c(OC)c(OC)c1`, the remaining activity is reported as 100% (inactive).
For `NO`, the remaining activity was 100% (inactive).
`CCCCOC(=O)NS(=O)(=O)c1sc(CC(C)C)cc1-c1ccc(Cn2c(CC)nc3c(C)cc(C)nc32)cc1` was tested, and the remaining activity was 116% (inactive).
With `CO/N=C(\C(=O)N[C@@H]1C(=O)N2C(C(=O)O)=C(CSc3nc(=O)c(=O)[nH]n3C)CS[C@H]12)c1csc(N)n1` the remaining activity was 117% (inactive).
For `CCCCC/C=C\C[C@@H](O)/C=C/c1cccc(C[C@@H](O)CCCCO)n1`, the remaining activity was 92.2% (inactive).
For `CCCCCC(O)c1cccc(OCc2ccc3ccccc3n2)c1` (stereo not given), the remaining activity was 98.9% (inactive).
In the case of `CC(C)[N+]1(C)[C@@H]2CC[C@H]1CC(OC(=O)C(CO)c1ccccc1)C2` (stereo not given in full), the remaining activity is reported as 118% (inactive).
`Cc1cc(NC(=O)Nc2ccc3c(ccn3C)c2)sn1` was tested, and the remaining activity was 122% (inactive).
For `CC(C)COC(=O)OCN1C(=O)CN(CCN2CC(=O)N(COC(=O)OCC(C)C)C(=O)C2)CC1=O`, the remaining activity was 96.8% (inactive).
For `Cc1cc2c(cc1Cl)N(C(=O)Nc1ccc(Oc3cccnc3C)nc1)CC2`, the remaining activity was 103% (inactive).
With `O=C1C(SCCO)=C(SCCO)C(=O)c2ccccc21` the remaining activity was 117% (inactive).
In the case of `Cn1c(=O)c2[nH]c(-c3ccccc3)nc2n(C)c1=O`, the remaining activity is reported as 124% (inactive).
`CC1(C)CCC(NC(=O)[C@@H](N)CCC(=O)O)CC1` was tested, and the remaining activity was 116% (inactive).
